# Results taken from PubChem BioAssay (Tox21).
# Inconclusive results are not listed. Values without a mark were called inactive. Calls of active or inactive are those of the source. Calls come from the whole dose curve; as a rule, active = well fitted curve in the direction sought with a large enough effect in the repeat runs; inconclusive = weak or mixed curves; inactive = no such curve, though single readings can be large; an effect the other way counts as inactive or inconclusive.
# Test: qHTS assay to identify small molecule antagonists of the estrogen related receptor signaling pathway with the pleiotropic PPARgamma coactivator (PGC) cell viability counter screen (AID 1224822)
# Conditions: ERR/PGC reporter cell line viability counter screen; series mostly up to 92.2 µM; viability change, negative = cytotoxic: at the top concentration
# Summary of the method: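 Cells: PGC/ERR, 2,000/well, 1536-well format. Pre-incubation 6 h, 37 C/5% CO2. Compound exposure 17.5 h, 37 C. Detection: CellTiter-Fluor, 30 min, fluorescence.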
# % is set by controls: 0 for no effect and ±100 for the full control effect.
row,Structure (SMILES),"viability change, negative = cytotoxic"
1,CC(=O)[C@H]1CC[C@H]2[C@@H]3CC[C@H]4C[C@](C)(O)CC[C@]4(C)[C@H]3CC[C@]12C,11.9% [at 46.1 µM]
2,C=CC(=O)NCNC(=O)C=C,1.59%
3,O=S(=O)(O)C(F)(F)C(F)(F)C(F)(F)C(F)(F)F,6.31%
4,c1ccc(C2CC2)c(OCC2=NCCN2)c1,9.23% [at 46.1 µM]
5,CC(C)=CCOc1c2occc2cc2ccc(=O)oc12,4.56% [at 46.1 µM]

# Test: qHTS assay to identify small molecule agonists of the estrogen related receptor signaling pathway with the pleiotropic PPARgamma coactivator (PGC) (AID 1224823)
# Conditions: ERR/PGC reporter cell line, luciferase agonist mode; series mostly up to 92.2 µM; activation: at the top concentration
# Summary of the method: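 PGC/ERR reporter cells were seeded, rested 6 h at 37 C/5% CO2, then exposed to compounds in DMSO by pin transfer for 18 h at 37 C. Luciferase activity was read as luminescence after One-Glo reagent and 30 min at room temperature.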
row,Structure (SMILES),activation
1,CC(=O)[C@H]1CC[C@H]2[C@@H]3CC[C@H]4C[C@](C)(O)CC[C@]4(C)[C@H]3CC[C@]12C,-2.15% [at 46.1 µM]
2,C=CC(=O)NCNC(=O)C=C,5.17%
3,O=S(=O)(O)C(F)(F)C(F)(F)C(F)(F)C(F)(F)F,-3.13%
4,c1ccc(C2CC2)c(OCC2=NCCN2)c1,3.04% [at 46.1 µM]
5,CC(C)=CCOc1c2occc2cc2ccc(=O)oc12,-5.42% [at 46.1 µM]

# Test: qHTS assay to identify small molecule antagonists of the estrogen related receptor (ERR) signaling pathway from Tox21 library - cell viability counter screen (AID 1224834); note: nearly all actives have a fitted effect of over 30% in size; note: potency is the fitted concentration of half-maximal effect
# Conditions: ERR reporter cells viability, CellTiter-Fluor, 17.5 h; series mostly up to 92.4 µM; viability change, negative = cytotoxic: at the top concentration
# Summary of the method: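 Fluorescence from CellTiter-Fluor gives the viability read-out, taken 30 min after reagent addition. Before that, ERR cells seeded 6 h earlier were incubated with compounds for 17.5 h at 37 C.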
Structure (SMILES),Potency,"viability change, negative = cytotoxic"
O=[N+]([O-])c1ccc(F)c([N+](=O)[O-])c1,34.7 µM (active),
Clc1cccc(SC2CCNCC2)n1,,-5.97% [at 42.5 µM]
C=CC(C)=O,,3.45%
CC(=O)[C@H]1CC[C@H]2[C@@H]3CC[C@H]4C[C@](C)(O)CC[C@]4(C)[C@H]3CC[C@]12C,,1.98% [at 42.5 µM]
CCCCN(N=O)C(=N)N[N+](=O)[O-],,-6.16%
O=[N+]([O-])c1cc(C(F)(F)F)cc([N+](=O)[O-])c1Cl,34.5 µM (active),
ClCCCCBr,,2.89%
O=S(=O)(O)C(F)(F)C(F)(F)C(F)(F)C(F)(F)F,,3.73%
ClCC(Br)CBr (configuration not stated),,0.842%
CC(Cl)C(C)Cl (configuration not stated),,-0.277%
ClC=C(Cl)Cl,,0.0169%
c1ccc(C2CC2)c(OCC2=NCCN2)c1,,3.95% [at 42.5 µM]
CNC(C)Cc1ccccc1OC (configuration not stated),,7.35% [at 42.5 µM]
NC(=O)C(Cl)(Cl)Cl,,-3.12%
Clc1cc(C(Cl)(Cl)Cl)cnc1Cl,,1.65%
O=C(O)C(F)(F)C(F)(F)C(F)(F)C(F)(F)C(F)(F)C(F)(F)C(F)(F)C(F)(F)C(F)(F)F,,0.1%
Nc1nc(N)nc(N)n1,,1.62%
COc1cc(Cl)c(OC)cc1Cl,,5.94%
C=CCN1CC[C@]23c4c5ccc(O)c4O[C@H]2C(=O)CC[C@@]3(O)[C@H]1C5,,-5.27% [at 42.5 µM]
CCC(Cl)CCl (configuration not stated),,-0.973%
Cc1cc(=O)[nH]o1,,0.493%
O=C(C(Cl)(Cl)Cl)C(Cl)(Cl)Cl,,5.88%
C=CCC1([C@H](C)CCC)C(=O)NC(=O)NC1=O,,2.89%
Sc1ccccc1Cl,,9.27% [at 42.5 µM]
CC1(C)[C@H](C=C(Cl)Cl)[C@@H]1C(=O)O[C@@H](C#N)c1cccc(Oc2ccccc2)c1,,1.7%
Brc1ccccc1,,-0.56%
CCN(C)N=O,,-1.01%
